{"source": "the supplement of paper PMC8728848", "assay_in_all_cases": "glycan array binding signal (z-score within array); higher = stronger binding", "details_in_all_cases": "glycan notation: IUPAC condensed, linker removed; mutation: D229G", "key": {"[1]": {"target": "Fuc(a1-2)Gal(b1-3)GlcNAc(b1-2)Man(a1-3)[Fuc(a1-2)Gal(b1-3)GlcNAc(b1-2)Man(a1-6)]Man(b1-4)GlcNAc(b1-4)GlcNAc", "how_it_was_run": "(§1)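 From the Consortium for Functional Glycomics database, 3228 arrays were curated, keeping only those whose protein sequence was available. Binding is given as a within-array Z-score averaged across arrays sharing a protein sequence and across linkers. Negative Z-scores can be read as non-binding.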"}, "[2]": {"target": "Fuc(a1-2)Gal(b1-3)GlcNAc(b1-3)GalNAc", "how_it_was_run": "as §1"}, "[3]": {"target": "Fuc(a1-2)Gal(b1-3)GlcNAc(b1-3)[Gal(b1-4)GlcNAc(b1-6)]Gal(b1-4)Glc", "how_it_was_run": "as §1"}, "Fuc(a1-2)Gal(b1-4)GlcNAc": {"target": "Fuc(a1-2)Gal(b1-4)GlcNAc", "how_it_was_run": "as §1"}, "[4]": {"target": "Fuc(a1-2)Gal(b1-4)GlcNAc(b1-3)Gal(b1-4)GlcNAc(b1-3)Gal(b1-4)GlcNAc", "how_it_was_run": "as §1"}, "[5]": {"target": "Fuc(a1-2)Gal(b1-4)[Fuc(a1-3)]GlcNAc(b1-3)Gal(b1-4)[Fuc(a1-3)]GlcNAc", "how_it_was_run": "as §1"}, "[6]": {"target": "Fuc(a1-2)Gal3S(b1-4)GlcNAc", "how_it_was_run": "as §1"}, "Fuc(a1-2)Gal6S(b1-4)Glc": {"target": "Fuc(a1-2)Gal6S(b1-4)Glc", "how_it_was_run": "as §1"}, "[7]": {"target": "Fuc(a1-2)[Gal(a1-3)]Gal(b1-3)GlcNAc(b1-2)Man(a1-3)[Fuc(a1-2)[Gal(a1-3)]Gal(b1-3)GlcNAc(b1-2)Man(a1-6)]Man(b1-4)GlcNAc(b1-4)GlcNAc", "how_it_was_run": "as §1"}, "[8]": {"target": "Fuc(a1-2)[Gal(a1-3)]Gal(b1-3)GlcNAc(b1-6)GalNAc", "how_it_was_run": "as §1"}, "[9]": {"target": "Fuc(a1-2)[Gal(a1-3)]Gal(b1-4)GlcNAc(b1-2)Man(a1-3)[Fuc(a1-2)[Gal(a1-3)]Gal(b1-4)GlcNAc(b1-2)Man(a1-6)]Man(b1-4)GlcNAc(b1-4)GlcNAc", "how_it_was_run": "as §1"}, "[10]": {"target": "Fuc(a1-2)[Gal(a1-3)]Gal(b1-4)GlcNAc(b1-6)GalNAc", "how_it_was_run": "as §1"}, "[11]": {"target": "Fuc(a1-2)[Gal(a1-3)]Gal(b1-4)[Fuc(a1-3)]GlcNAc(b1-3)GalNAc", "how_it_was_run": "as §1"}, "[12]": {"target": "Fuc(a1-2)[GalNAc(a1-3)]Gal(b1-4)GlcNAc(b1-2)Man", "how_it_was_run": "as §1"}, "[13]": {"target": "Fuc(a1-2)[GalNAc(a1-3)]Gal(b1-4)GlcNAc(b1-3)[Fuc(a1-2)[GalNAc(a1-3)]Gal(b1-4)GlcNAc(b1-6)]GalNAc", "how_it_was_run": "as §1"}, "[14]": {"target": "Fuc(a1-2)[GalNAc(a1-3)]Gal(b1-4)[Fuc(a1-3)]GlcNAc(b1-3)GalNAc", "how_it_was_run": "as §1"}, "[15]": {"target": "Fuc(a1-3)[Gal(b1-4)]GlcNAc(b1-3)Gal(b1-4)[Fuc(a1-3)]GlcNAc(b1-3)Gal(b1-4)[Fuc(a1-3)]GlcNAc", "how_it_was_run": "as §1"}, "[16]": {"target": "Fuc(a1-3)[Gal3S(b1-4)]GlcNAc6S", "how_it_was_run": "as §1"}, "Gal(a1-3)Gal(b1-3)GlcNAc": {"target": "Gal(a1-3)Gal(b1-3)GlcNAc", "how_it_was_run": "as §1"}, "[17]": {"target": "Gal(a1-3)Gal(b1-3)GlcNAc(b1-2)Man(a1-3)[Gal(a1-3)Gal(b1-3)GlcNAc(b1-2)Man(a1-6)]Man(b1-4)GlcNAc(b1-4)GlcNAc", "how_it_was_run": "as §1"}, "Gal(b1-2)Gal": {"target": "Gal(b1-2)Gal", "how_it_was_run": "as §1"}, "Gal(b1-3)Gal": {"target": "Gal(b1-3)Gal", "how_it_was_run": "as §1"}, "[18]": {"target": "Gal(b1-3)GlcNAc(b1-3)Gal(b1-4)GlcNAc(b1-3)Gal(b1-4)GlcNAc(b1-2)[Gal(b1-3)GlcNAc(b1-3)Gal(b1-4)GlcNAc(b1-3)Gal(b1-4)GlcNAc(b1-6)]Man(a1-6)[Gal(b1-3)GlcNAc(b1-3)Gal(b1-4)GlcNAc(b1-3)Gal(b1-4)GlcNAc(b1-2)Man(a1-3)]Man(b1-4)GlcNAc(b1-4)[Fuc(a1-6)]GlcNAc", "how_it_was_run": "as §1"}, "Gal(b1-3)GlcNAc6S": {"target": "Gal(b1-3)GlcNAc6S", "how_it_was_run": "as §1"}, "[19]": {"target": "Gal(b1-3)[Fuc(a1-4)]GlcNAc(b1-2)Man(a1-3)[Gal(b1-3)[Fuc(a1-4)]GlcNAc(b1-2)Man(a1-6)]Man(b1-4)GlcNAc(b1-4)[Fuc(a1-6)]GlcNAc", "how_it_was_run": "as §1"}, "[20]": {"target": "Gal(b1-4)GlcNAc(b1-2)[Gal(b1-4)GlcNAc(b1-4)]Man(a1-3)[Gal(b1-4)GlcNAc(b1-2)Man(a1-6)]Man(b1-4)GlcNAc(b1-4)GlcNAc", "how_it_was_run": "as §1"}, "[21]": {"target": "Gal(b1-4)GlcNAc(b1-2)[Gal(b1-4)GlcNAc(b1-4)]Man(a1-3)[GlcNAc(b1-4)][Gal(b1-4)GlcNAc(b1-2)Man(a1-6)]Man(b1-4)GlcNAc(b1-4)GlcNAc", "how_it_was_run": "as §1"}, "[22]": {"target": "Gal(b1-4)GlcNAc(b1-3)Gal(b1-3)GalNAc", "how_it_was_run": "as §1"}, "[23]": {"target": "Gal(b1-4)GlcNAc(b1-3)Gal(b1-4)GlcNAc(b1-2)Man(a1-3)[Gal(b1-4)GlcNAc(b1-3)Gal(b1-4)GlcNAc(b1-2)Man(a1-6)]Man(b1-4)GlcNAc(b1-4)[Fuc(a1-6)]GlcNAc", "how_it_was_run": "as §1"}, "[24]": {"target": "Gal(b1-4)GlcNAc(b1-3)Gal(b1-4)GlcNAc(b1-3)Gal(b1-4)GlcNAc(b1-3)Gal(b1-4)GlcNAc(b1-3)Gal(b1-4)GlcNAc(b1-2)[Gal(b1-4)GlcNAc(b1-3)Gal(b1-4)GlcNAc(b1-3)Gal(b1-4)GlcNAc(b1-3)Gal(b1-4)GlcNAc(b1-3)Gal(b1-4)GlcNAc(b1-6)]Man(a1-6)[Gal(b1-4)GlcNAc(b1-3)Gal(b1-4)GlcNAc(b1-3)Gal(b1-4)GlcNAc(b1-3)Gal(b1-4)GlcNAc(b1-3)Gal(b1-4)GlcNAc(b1-2)Man(a1-3)]Man(b1-4)GlcNAc(b1-4)[Fuc(a1-6)]GlcNAc", "how_it_was_run": "as §1"}}, "note": "Shown is part of a subset that was picked to be rich in the strongest signals."}
{"binder": "Epa1-NP-mutant-D229G (Candida glabrata), Q6VBJ0 (protein) MILNPALFLNKCVCIYTTLILLLLTNGGYATSSNDISLASKDPTTFPLGCSPDITTPKKGLSMELYSYDFRKKGSYPCWDAAYLDPNYPRTGYKSHRLLAKVDGVTGNINFYYHATKGCTPQLGHLPASYNYPKPLTMTNFTMLLYGYFRPKVTGFHTFTISADDLLFVNFGAGNAFDCCRRDSSADHFGNYQAYAIWGSKTAKDELTVHLDAGVYYPIRLFYNNREYGGALSFTFKTESNENTVSDFSEYFFSLDDTEEGCPGLISYDSSCASVKTSKIIGIDYHTETPNENLVPITKTIYHLGIPCTGTTTTPLCGSGFYDPLANKCVTINTSSTSSVTKTTSHTTSKEVSFHSSISSQKTLIPKSIPSPYGPIKSQSIPTEMETSSEISSSEYAFSDVISTPSHSPYTKKHSSLNSSSYTSTVIHSLTSYSISQGIFSTSLSEQNITSKSSTDKFSTATSMSNNITQSSIIISQFSTNNENYTTTSMHTSSDKISTETLNNSISTTTSILFSNSSTILKNNTTIISSDKDTHYHPVNPTIVCSTNKTEIICASITQPSISNSNNHWSSSVLKFNSTTVRSTLPSSAGSNETSINVPFSSSTESNTSTSSTSTSNSKMVRSTLPSSAGSNETSISVPFSSSTESNTSTSSTSTSNSKMVRSTLPSSAGSNETSINVPFSSSTESNTSTSSTSTSNSKTVRSTPFSSAGIIMTSLSQRNNKSASSYASSNSKCYNTADSCRKVHSTPSYLLTSSYTSEGVDYDCSLVSTKLKINDTNCVNNKHTTKSCLKTSVTTTIPTLEIKTARKSSSNTIGLHSYPTSSPNKSISSAPIIGYISSFKTIKTASPSYQTSDLTTITTITSLNNPGSTAVENTHESNDKSRKTSSNDISSKHSVIKETKDAVESSNKSHQTNTLKCSSIIIASSSHNSYESLGGTTLTLTLSKVYSPQNNDTLPFLEISEVNPSRTVLPESSKMMQYLTSTEERNKTARNTIATNIVSISTFHFEGEGNAIRMGYTQLLLMLIGIIVMNIGT", "values": [{"measurement": "glycan array binding signal (z-score)", "setting": "[1]", "result": 1.63}, {"measurement": "glycan array binding signal (z-score)", "setting": "[2]", "result": 0.514}, {"measurement": "glycan array binding signal (z-score)", "setting": "[3]", "result": 1}, {"measurement": "glycan array binding signal (z-score)", "setting": "Fuc(a1-2)Gal(b1-4)GlcNAc", "result": 0.427}, {"measurement": "glycan array binding signal (z-score)", "setting": "[4]", "result": -0.455}, {"measurement": "glycan array binding signal (z-score)", "setting": "[5]", "result": -1.5}, {"measurement": "glycan array binding signal (z-score)", "setting": "[6]", "result": 1.12}, {"measurement": "glycan array binding signal (z-score)", "setting": "Fuc(a1-2)Gal6S(b1-4)Glc", "result": -0.521}, {"measurement": "glycan array binding signal (z-score)", "setting": "[7]", "result": 0.17}, {"measurement": "glycan array binding signal (z-score)", "setting": "[8]", "result": 0.093}, {"measurement": "glycan array binding signal (z-score)", "setting": "[9]", "result": 2.01}, {"measurement": "glycan array binding signal (z-score)", "setting": "[10]", "result": -0.039}, {"measurement": "glycan array binding signal (z-score)", "setting": "[11]", "result": 2.93}, {"measurement": "glycan array binding signal (z-score)", "setting": "[12]", "result": -0.751}, {"measurement": "glycan array binding signal (z-score)", "setting": "[13]", "result": 0.092}, {"measurement": "glycan array binding signal (z-score)", "setting": "[14]", "result": -0.531}, {"measurement": "glycan array binding signal (z-score)", "setting": "[15]", "result": -0.559}, {"measurement": "glycan array binding signal (z-score)", "setting": "[16]", "result": 2.08}, {"measurement": "glycan array binding signal (z-score)", "setting": "Gal(a1-3)Gal(b1-3)GlcNAc", "result": -0.137}, {"measurement": "glycan array binding signal (z-score)", "setting": "[17]", "result": 3.6}, {"measurement": "glycan array binding signal (z-score)", "setting": "Gal(b1-2)Gal", "result": -1.18}, {"measurement": "glycan array binding signal (z-score)", "setting": "Gal(b1-3)Gal", "result": -0.801}, {"measurement": "glycan array binding signal (z-score)", "setting": "[18]", "result": 2.48}, {"measurement": "glycan array binding signal (z-score)", "setting": "Gal(b1-3)GlcNAc6S", "result": 1.23}, {"measurement": "glycan array binding signal (z-score)", "setting": "[19]", "result": 2.15}, {"measurement": "glycan array binding signal (z-score)", "setting": "[20]", "result": -1.41}, {"measurement": "glycan array binding signal (z-score)", "setting": "[21]", "result": -0.683}, {"measurement": "glycan array binding signal (z-score)", "setting": "[22]", "result": 0.068}, {"measurement": "glycan array binding signal (z-score)", "setting": "[23]", "result": 0.671}, {"measurement": "glycan array binding signal (z-score)", "setting": "[24]", "result": 2.8}]}
